In article PMC7819943, “Rice protein-binding microarrays: a tool to detect cis-acting elements near promoter regions in rice”:
Whole data set: some 39,000 sequences, median “fluorescence intensity (a.u.)” near 4,300, cut for the highest 2% near 39,000. This is one part of a sample in which the highest values are shown more often than they occur.

These sequences were tested against T1, OsSMF1 (Oryza sativa, UniProt Q6ZLB0 1-436) (assay: protein-binding microarray (RPBM); PBS, 2% BSA, 51.3 ng/ul salmon testes DNA, 50 uM zinc acetate, 200 nM TF, 25 C, 1 h; high values mean tight binding). Conditions: protein: recombinant; tags: N-terminal polyhistidine and DsRed monomer fusion (pET32a); chain copies: 2; label: CyDye5-dUTP incorporated in the synthesized complementary strand; 3' TTTTT single-stranded linker to array surface; dsDNA, one strand shown.
T1 sequence: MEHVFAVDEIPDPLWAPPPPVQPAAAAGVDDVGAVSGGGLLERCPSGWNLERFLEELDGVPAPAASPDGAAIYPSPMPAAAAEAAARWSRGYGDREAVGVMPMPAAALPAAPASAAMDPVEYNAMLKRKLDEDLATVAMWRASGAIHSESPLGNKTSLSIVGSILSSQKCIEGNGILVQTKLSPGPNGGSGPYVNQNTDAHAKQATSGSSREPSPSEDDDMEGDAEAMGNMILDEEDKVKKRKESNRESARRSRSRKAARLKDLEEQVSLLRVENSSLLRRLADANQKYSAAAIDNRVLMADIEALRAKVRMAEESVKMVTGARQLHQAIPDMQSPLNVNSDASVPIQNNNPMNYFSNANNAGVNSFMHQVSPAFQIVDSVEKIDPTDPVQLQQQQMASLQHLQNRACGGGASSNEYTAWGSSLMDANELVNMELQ
Method in brief: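 Binding signal is reported as fluorescence intensity per feature (arbitrary units) from an Axon 4000B scanner. Incubation used 200 nM of each Ni–NTA-purified, N-terminally polyhistidine- and DsRed-fused transcription factor from E. coli BL21-CodonPlus on a double-stranded custom Agilent array for 1 h at 25 °C, with 50 µM zinc acetate in the buffer, followed by washing.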
With “CTCCGTGATCGTCATGTCAAGACGCAAAATAAAGAGCAATCGGAGTCACCTAGTGCAG” the binding signal was 33400 fluorescence intensity (a.u.). In the case of “ACAGATACAATGAGCGAGCGTTTGGTGTAATATGTGACAGCGGAGTCACCTAGTGCAG”, the binding signal is reported as 43600 fluorescence intensity (a.u.). In the case of “TCCAAGAAAGTGACCAAGCAAATGACGCAAGTGGTGCACGCGGAGTCACCTAGTGCAG”, the binding signal is reported as 40200 fluorescence intensity (a.u.). In the case of “AGTTCTACTTGAGTTATGTAATGAATCACAATGCCTTCATCGGAGTCACCTAGTGCAG”, the binding signal is reported as 53400 fluorescence intensity (a.u.). For “GCAACCGCGACGACCGATCCACGTGGCACCACCTCATTGGCGGAGTCACCTAGTGCAG”, the binding signal was 29400 fluorescence intensity (a.u.). For “CATCATGTCCTATCTGAACTGTTACAACCACGACGTAGTACGGAGTCACCTAGTGCAG”, the binding signal was 3320 fluorescence intensity (a.u.). For “CGACCGACCCTCGCCCGCCCACCGCCGTCACTCTCGTCTGCGGAGTCACCTAGTGCAG”, the binding signal was 3920 fluorescence intensity (a.u.). In the case of “TTGGTAGGTTCGACCTACTAGATTGTTGTTGATAATATAACGGAGTCACCTAGTGCAG”, the binding signal is reported as 51700 fluorescence intensity (a.u.). In the case of “GATGCACCACTGCTGCGTCGCACGTTCCACCCCATTCCACCGGAGTCACCTAGTGCAG”, the binding signal is reported as 3520 fluorescence intensity (a.u.). “TACTTTAAGTACATGTATTAGTCAGCTGATATATACCTCACGGAGTCACCTAGTGCAG” was tested, and the binding signal was 4310 fluorescence intensity (a.u.). “TTTTAGTATATTTATATACTTTGTGCAAGGTGACATGTACCGGAGTCACCTAGTGCAG” was tested, and the binding signal was 3440 fluorescence intensity (a.u.). “TCTCAACCCTCAGGTAATCTACTGCTGCGCGTGGTGAATCCGGAGTCACCTAGTGCAG” was tested, and the binding signal was 4080 fluorescence intensity (a.u.). In the case of “GCTCCTCGCGCTGCTCATCATCCTCCCCTCCACGCCGCCGCGGAGTCACCTAGTGCAG”, the binding signal is reported as 4730 fluorescence intensity (a.u.). In the case of “ATTGATGTTACATGCCTCGCAAGCGATGACACGGCAAGCTCGGAGTCACCTAGTGCAG”, the binding signal is reported as 5060 fluorescence intensity (a.u.). “CCGGGCTACCATCGCGGCGACGAAACGTGCATCATCATCCCGGAGTCACCTAGTGCAG” was tested, and the binding signal was 3850 fluorescence intensity (a.u.). In the case of “ACAAACGAACAAGACATGAAGCCGATGAGTCCAGCAGAGCCGGAGTCACCTAGTGCAG”, the binding signal is reported as 3170 fluorescence intensity (a.u.). With “TATGAAAGTTTTCGATGTGATGTAATGTGATGGAAAGTTACGGAGTCACCTAGTGCAG” the binding signal was 3140 fluorescence intensity (a.u.). In the case of “CCCATAACTGAATTGTTAATTTTGTCACGCGAGCAACGCACGGAGTCACCTAGTGCAG”, the binding signal is reported as 19300 fluorescence intensity (a.u.). In the case of “AGCATGCACCTTGATCACGGGAACGAGCTAGCGAGAGGCACGGAGTCACCTAGTGCAG”, the binding signal is reported as 3720 fluorescence intensity (a.u.). With “TATTTGGTTTTGTAGGGGTTGGTTTGGGAAAATTGGAAAGCGGAGTCACCTAGTGCAG” the binding signal was 4240 fluorescence intensity (a.u.). In the case of “GGTGTGGCGTGAGCGTGACACGGTGTCAACTGTCAAGTGTCGGAGTCACCTAGTGCAG”, the binding signal is reported as 3400 fluorescence intensity (a.u.). In the case of “GAGAAATGACGACACATCCTCTCGAGTGATCAGGATCCGTCGGAGTCACCTAGTGCAG”, the binding signal is reported as 3590 fluorescence intensity (a.u.). For “ACACGTGGGACCCACGTGGGTCCCATGCTGACTCAGCTGCCGGAGTCACCTAGTGCAG”, the binding signal was 28100 fluorescence intensity (a.u.). “CTTGGTGGTTTTATAGGGTGGTTTCGCTGACGTGGCGTGGCGGAGTCACCTAGTGCAG” was tested, and the binding signal was 44600 fluorescence intensity (a.u.). “TGCTTAGCCGTGCGGCCCGTGCGGCGTCAATGGCGTGGCGCGGAGTCACCTAGTGCAG” was tested, and the binding signal was 4440 fluorescence intensity (a.u.). With “GAACGGAACGCAACGTGCGGAGAGAGAGCGAGAGAGAAGCCGGAGTCACCTAGTGCAG” the binding signal was 30600 fluorescence intensity (a.u.). “GATATATATACGCGTTCATCAGCGTACGTTCTTATAGCTACGGAGTCACCTAGTGCAG” was tested, and the binding signal was 40100 fluorescence intensity (a.u.). In the case of “AGGGCGCTTTTGGCTGACATGGCGCCTACGTGGCTTGTTTCGGAGTCACCTAGTGCAG”, the binding signal is reported as 28100 fluorescence intensity (a.u.). With “GTTGGTGGTGGAGCGGGAGGAGGTGCCGGTGGAGGCGGTGCGGAGTCACCTAGTGCAG” the binding signal was 53000 fluorescence intensity (a.u.). With “TGTGCCCTCTCCGTTCGATCCAGGAAAATGATAGTGTGATCGGAGTCACCTAGTGCAG” the binding signal was 50200 fluorescence intensity (a.u.). For “CCCTGCGCTGCCACGCGGCCGGCATCCGCCAAAGCAACAGCGGAGTCACCTAGTGCAG”, the binding signal was 4880 fluorescence intensity (a.u.). “TACTATAGACTAGCAAATGCCAAATGACAAATTGCCAAGTCGGAGTCACCTAGTGCAG” was tested, and the binding signal was 15800 fluorescence intensity (a.u.). For “TTTCAACAGATATTTTATTGTGACGTTGCAATTACTAAAACGGAGTCACCTAGTGCAG”, the binding signal was 4950 fluorescence intensity (a.u.). “AGTGTCAGTACACACACTAGCTTCTCTCACCGGCTCTCCGCGGAGTCACCTAGTGCAG” was tested, and the binding signal was 3210 fluorescence intensity (a.u.). For “TGTACCTGAAACTATTGTTATGTCCAGGTCAGGAGCAGTGCGGAGTCACCTAGTGCAG”, the binding signal was 3360 fluorescence intensity (a.u.). In the case of “GTTCGCGGGCCGCGAACGTCCACGTACTAGACGCCCCTCACGGAGTCACCTAGTGCAG”, the binding signal is reported as 4050 fluorescence intensity (a.u.). For “CAGCAGCAACGAAATCAGAACGAGGCGCAGGAAGAAGAAACGGAGTCACCTAGTGCAG”, the binding signal was 28000 fluorescence intensity (a.u.). For “ATTGGATGCTGAATTGATGAGTACATACGTATACGTATACCGGAGTCACCTAGTGCAG”, the binding signal was 4160 fluorescence intensity (a.u.). For “AGATCTGCACAACCATAACGGCTAAAGAGGAGATACCAAACGGAGTCACCTAGTGCAG”, the binding signal was 65500 fluorescence intensity (a.u.). In the case of “CGGCATTATATACTAAAGAAAATGGAGGGAGTAGGAATCACGGAGTCACCTAGTGCAG”, the binding signal is reported as 28700 fluorescence intensity (a.u.). “GTGGCATTGACGTGGCGCTTACGTGTCAATTCTACTCCGGCGGAGTCACCTAGTGCAG” was tested, and the binding signal was 44200 fluorescence intensity (a.u.). In the case of “GTTTTATGGTTGGAGGTCATGAATCATACTCGTGTCATAGCGGAGTCACCTAGTGCAG”, the binding signal is reported as 7410 fluorescence intensity (a.u.).
